# Read-outs that look alike come from different tables or passages of the source.
# Assays:
# PRKAA2 = conditions: read-out: apparent Kd, n = 1
# PRKD2 = conditions: read-out: apparent Kd, n = 1
substance,measurement,setting,value
Lestaurtinib,potency estimated from few doses,"PRKAA2; compound concentrations:100 nM and 1000 nM (sheet 'Lestaurtinib' of Supplementary Table 1),run:Lestaurtinib_02496_R2,Plate:MR013",598 nM
same,potency estimated from few doses,"PRKAA2; compound concentrations:100 nM and 1000 nM (sheet 'Lestaurtinib' of Supplementary Table 1),run:Lestaurtinib_02496_R3,Plate:MR013",785 nM
same,potency estimated from few doses,"PRKAA2; compound concentrations:100 nM and 1000 nM (sheet 'Lestaurtinib' of Supplementary Table 1),run:Lestaurtinib_02572_R1,Plate:MR015",617 nM
same,potency estimated from few doses,"PRKAA2; compound concentrations:100 nM and 1000 nM (sheet 'Lestaurtinib' of Supplementary Table 1),run:Lestaurtinib_02572_R2,Plate:MR015",1330 nM
same,potency estimated from few doses,"PRKAA2; compound concentrations:100 nM and 1000 nM (sheet 'Lestaurtinib' of Supplementary Table 1),run:Lestaurtinib_02572_R3,Plate:MR015",1400 nM
same,potency estimated from few doses,"PRKAA2; compound concentrations:100 nM and 1000 nM (sheet 'Lestaurtinib' of Supplementary Table 1),run:Lestaurtinib_02577_R2,Plate:MR016",1210 nM
same,potency estimated from few doses,"PRKAA2; compound concentrations:100 nM and 1000 nM (sheet 'Lestaurtinib' of Supplementary Table 1),run:Lestaurtinib_02577_R3,Plate:MR016",924 nM
same,potency estimated from few doses,"PRKAA2; compound concentrations:100 nM and 1000 nM (sheet 'Lestaurtinib' of Supplementary Table 1),run:Lestaurtinib_02584_R1,Plate:MR017",1410 nM
same,potency estimated from few doses,"PRKAA2; compound concentrations:100 nM and 1000 nM (sheet 'Lestaurtinib' of Supplementary Table 1),run:Lestaurtinib_02584_R3,Plate:MR017",1530 nM
same,potency estimated from few doses,"PRKAA2; compound concentrations:100 nM and 1000 nM (sheet 'Lestaurtinib' of Supplementary Table 1),run:Lestaurtinib_02601_R1,Plate:MR018",805 nM
same,potency estimated from few doses,"PRKAA2; compound concentrations:100 nM and 1000 nM (sheet 'Lestaurtinib' of Supplementary Table 1),run:Lestaurtinib_02601_R2,Plate:MR018",710 nM
same,potency estimated from few doses,"PRKAA2; compound concentrations:100 nM and 1000 nM (sheet 'Lestaurtinib' of Supplementary Table 1),run:Lestaurtinib_02606_R2,Plate:MR019",749 nM
same,potency estimated from few doses,"PRKAA2; compound concentrations:100 nM and 1000 nM (sheet 'Lestaurtinib' of Supplementary Table 1),run:Lestaurtinib_02606_R3,Plate:MR019",736 nM
same,potency estimated from few doses,"PRKAA2; compound concentrations:100 nM and 1000 nM (sheet 'Lestaurtinib' of Supplementary Table 1),run:Lestaurtinib_02624_R1,Plate:MR020",849 nM
same,potency estimated from few doses,"PRKAA2; compound concentrations:100 nM and 1000 nM (sheet 'Lestaurtinib' of Supplementary Table 1),run:Lestaurtinib_02624_R2,Plate:MR020",711 nM
same,potency estimated from few doses,"PRKAA2; compound concentrations:100 nM and 1000 nM (sheet 'Lestaurtinib' of Supplementary Table 1),run:Lestaurtinib_02624_R3,Plate:MR020",877 nM
same,potency estimated from few doses,"PRKAA2; compound concentrations:100 nM and 1000 nM (sheet 'Lestaurtinib' of Supplementary Table 1),run:Lestaurtinib_02724_R2,Plate:MR021",803 nM
same,potency estimated from few doses,"PRKAA2; compound concentrations:100 nM and 1000 nM (sheet 'Lestaurtinib' of Supplementary Table 1),run:Lestaurtinib_02724_R3,Plate:MR021",946 nM
same,potency estimated from few doses,"PRKAA2; compound concentrations:100 nM and 1000 nM (sheet 'Lestaurtinib' of Supplementary Table 1),run:Lestaurtinib_02748_R1,Plate:MR024",752 nM
same,potency estimated from few doses,"PRKAA2; compound concentrations:100 nM and 1000 nM (sheet 'Lestaurtinib' of Supplementary Table 1),run:Lestaurtinib_02748_R3,Plate:MR024",559 nM
same,potency estimated from few doses,"PRKAA2; compound concentrations:100 nM and 1000 nM (sheet 'Lestaurtinib' of Supplementary Table 1),run:Lestaurtinib_02752_R2,Plate:MR025",851 nM
same,potency estimated from few doses,"PRKAA2; compound concentrations:100 nM and 1000 nM (sheet 'Lestaurtinib' of Supplementary Table 1),run:Lestaurtinib_02752_R3,Plate:MR025",786 nM
same,potency estimated from few doses,"PRKAA2; compound concentrations:100 nM and 1000 nM (sheet 'Lestaurtinib' of Supplementary Table 1),run:Lestaurtinib_02765_R1,Plate:MR026",911 nM
same,potency estimated from few doses,"PRKAA2; compound concentrations:100 nM and 1000 nM (sheet 'Lestaurtinib' of Supplementary Table 1),run:Lestaurtinib_02765_R2,Plate:MR026",741 nM
same,potency estimated from few doses,"PRKAA2; compound concentrations:100 nM and 1000 nM (sheet 'Lestaurtinib' of Supplementary Table 1),run:Lestaurtinib_02766_R1,Plate:MR027",782 nM
same,potency estimated from few doses,"PRKAA2; compound concentrations:100 nM and 1000 nM (sheet 'Lestaurtinib' of Supplementary Table 1),run:Lestaurtinib_02766_R2,Plate:MR027",96.4 nM
same,potency estimated from few doses,"PRKAA2; compound concentrations:100 nM and 1000 nM (sheet 'Lestaurtinib' of Supplementary Table 1),run:Lestaurtinib_02766_R3,Plate:MR027",669 nM
same,potency estimated from few doses,"PRKAA2; compound concentrations:100 nM and 1000 nM (sheet 'Lestaurtinib' of Supplementary Table 1),run:Lestaurtinib_02768_R3,Plate:MR028",518 nM
same,potency estimated from few doses,"PRKAA2; compound concentrations:100 nM and 1000 nM (sheet 'Lestaurtinib' of Supplementary Table 1),run:Lestaurtinib_02795_R2,Plate:MR022",783 nM
same,potency estimated from few doses,"PRKAA2; compound concentrations:100 nM and 1000 nM (sheet 'Lestaurtinib' of Supplementary Table 1),run:Lestaurtinib_02795_R3,Plate:MR022",860 nM
same,potency estimated from few doses,"PRKAA2; compound concentrations:100 nM and 1000 nM (sheet 'Lestaurtinib' of Supplementary Table 1),run:Lestaurtinib_02802_R1,Plate:MR029",713 nM
same,potency estimated from few doses,"PRKAA2; compound concentrations:100 nM and 1000 nM (sheet 'Lestaurtinib' of Supplementary Table 1),run:Lestaurtinib_02802_R2,Plate:MR029",472 nM
same,potency estimated from few doses,"PRKAA2; compound concentrations:100 nM and 1000 nM (sheet 'Lestaurtinib' of Supplementary Table 1),run:Lestaurtinib_02802_R3,Plate:MR029",74.9 nM
same,potency estimated from few doses,"PRKAA2; compound concentrations:100 nM and 1000 nM (sheet 'Lestaurtinib' of Supplementary Table 1),run:Lestaurtinib_02896_R2,Plate:MR030",1800 nM
same,potency estimated from few doses,"PRKAA2; compound concentrations:100 nM and 1000 nM (sheet 'Lestaurtinib' of Supplementary Table 1),run:Lestaurtinib_02896_R3,Plate:MR030",761 nM
same,potency estimated from few doses,"PRKAA2; compound concentrations:100 nM and 1000 nM (sheet 'Lestaurtinib' of Supplementary Table 1),run:Lestaurtinib_03172_R1,Plate:MR031",796 nM
same,potency estimated from few doses,"PRKAA2; compound concentrations:100 nM and 1000 nM (sheet 'Lestaurtinib' of Supplementary Table 1),run:Lestaurtinib_03172_R2,Plate:MR031",564 nM
same,potency estimated from few doses,"PRKAA2; compound concentrations:100 nM and 1000 nM (sheet 'Lestaurtinib' of Supplementary Table 1),run:Lestaurtinib_03172_R3,Plate:MR031",696 nM
same,potency estimated from few doses,"PRKAA2; compound concentrations:100 nM and 1000 nM (sheet 'Lestaurtinib' of Supplementary Table 1),run:Lestaurtinib_03252_R1,Plate:MR032",1210 nM
same,potency estimated from few doses,"PRKAA2; compound concentrations:100 nM and 1000 nM (sheet 'Lestaurtinib' of Supplementary Table 1),run:Lestaurtinib_03252_R2,Plate:MR032",26.1 nM
same,potency estimated from few doses,"PRKD2; compound concentrations:100 nM and 1000 nM (sheet 'Lestaurtinib' of Supplementary Table 1),run:Lestaurtinib_02339_R1,Plate:MR001",41.6 nM
same,potency estimated from few doses,"PRKD2; compound concentrations:100 nM and 1000 nM (sheet 'Lestaurtinib' of Supplementary Table 1),run:Lestaurtinib_02339_R3,Plate:MR001",39.3 nM

# Reference: article PMC11062922 (Nature Chemical Biology, 2023)
